Laboratory results reported in PubChem BioAssay AID1663 (Broad Institute, 2009).
The campaign covered roughly 300,000 compounds. About 660 (0.22%) were called active. This is one part of a sample in which actives are shown more often than they occur. Unmarked numbers belong to inactive results.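 How the source made its calls: active means mean replicate score, as percent of positive control, at or above 50; inconclusive means mean below 50 but at least one replicate at or above 50; inactive means mean and every replicate below 50.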

Assay: inhibitors of platelet dense granule secretion, primary screen, cell-based, MLPCN, human platelets (AID 1663)
Settings: human platelet-rich plasma, SFLLRN dense granule ATP release, luminescence; hits give high values;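 compounds screened at 7.5 µM in platelet-rich plasma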

Row | Compound | inhibition
1 | CC(=O)Nc1ccc(C(=O)/C=C/c2ccc[nH]2)cc1 | -21.1%
2 | CCOc1ccc(CCNC(=O)COC(=O)C2CCN(c3ccc(C(F)(F)F)cn3)CC2)cc1OCC | -1.24%
3 | Cc1cccnc1CCNC(=O)C1CCC(=O)N(Cc2cccc(F)c2)C1 (centres undefined) | -10.1%
4 | Cc1cccc(N=C2NN=C(c3c[nH]c4ccccc34)CS2)c1 | -0.733%
5 | Cc1ccc(-n2ncc3c2CCCC3NC(=O)c2cnccn2)cc1C (centres undefined) | -0.139%
6 | Cc1cccc(NC(=O)CCn2c(=O)oc3ccccc32)c1 | 8.63%
7 | O=C(Nc1ccc(-n2cccn2)cc1)C1CCN(Cc2ccsc2)CC1 | 0.088%
8 | COc1ccc(C(=O)Nc2ccccc2C(=O)N/N=C/c2ccccc2OC)cc1 | 73.7% (active)
9 | CCN(CC)S(=O)(=O)c1ccc(-c2cn3ccc(C)cc3n2)cc1 | 5.08%
10 | COc1cccc(C(=O)Nc2ccc(N3CCCC3)cc2)c1 | 87.6% (active)
11 | CN(CCO)c1ccc(/C=N/Nc2nncc3ccccc23)cc1 | 76.1% (active)
12 | CCCC(=O)Nc1cccc(NC(=S)NC(=O)C(C)Oc2ccc(Cl)cc2Cl)c1 (centres undefined) | 4.37%
13 | CNC(=S)N1CCC(NC(=O)C(Cc2ccc(F)cc2)NC(C)=O)CC1 (centres undefined) | 0.885%
14 | CC1(C)CC[C@]2(C(=O)O)CC[C@]3(C)C(=CCC4[C@@]5(C)CC[C@H](O)C(C)(C)C5[C@H](O)C[C@]43C)[C@@H]2C1 (some centres undefined) | 3.05%
15 | COCCNC(=O)NC(=O)COC(=O)C1(c2ccc(Cl)cc2)CC1 | 11.8%
16 | O=C(CCN1CCc2ccccc2C(O)(c2ccccc2)C1)c1ccc2c(c1)OCCO2 (centres undefined) | -76.9%
17 | O=C(Nc1cccc(-c2cscn2)c1)C1CCN(Cc2ccsc2)CC1 | -6.81%
18 | Cc1c(Cl)cccc1NC(=S)NCC(O)c1ccccc1 (centres undefined) | 3.98%
19 | O=C(C[n+]1ccccc1)N/N=C/c1ccc(O)cc1 | 2.83%
20 | O=C1c2ccccc2C2=Nc3ccccc3SC(c3ccccc3F)C12 (centres undefined) | 2.23%

Row | Compound | inhibition
21 | CC(C)=CCN1CCN(Cc2cc3ccccc3[nH]2)CC1CCO (centres undefined) | 9.2%
22 | COc1ccccc1NC(=O)Nc1nnc(Cc2ccc(F)cc2)s1 | 1.62%
23 | CCOC(=O)C1CCN(Cc2nnc(-c3cccc(Br)c3)o2)CC1 | 2.47%
24 | O=C(NCc1ccccc1)C1CCN(C(=O)Cc2ccccc2)CC1 | -35.6%
25 | CC[n+]1cc(C)ccc1/C=C/c1ccc(N(C)C)cc1 | 9.22%
26 | Cc1ccc(-c2nc3ccccc3[nH]2)cc1N | 17.1%
27 | Cc1nc(N)c(Br)c(C)c1Br | -11.2%
28 | O=C1[C@@H]2C(c3cccnc3)=NO[C@@H]2C(=O)N1c1ccc(Cl)cc1Cl | 3.23%
29 | CCOC(=O)N1CCN(C(=O)c2ccc3c(=O)n(CCc4ccc(OC)c(OC)c4)c(=O)[nH]c3c2)CC1 | -6.61%
30 | O=C(Nc1ccn(Cc2ccccc2)n1)c1cccc(F)c1 | 7.39%
31 | COc1cccc(N2CCN(c3ccc4nnc(CCC(=O)N5CCN(C)CC5)n4n3)CC2)c1 | 7.34%
32 | CSCCC(NC(=O)COc1ccccc1)C(=O)OCCOc1ccc(F)cc1 (centres undefined) | -11.3%
33 | c1ccc2[nH]c(-c3nc4ccccc4[nH]3)nc2c1 | 76.6% (active)
34 | CC(=O)N/C(=C\c1ccccc1)C(=O)OC(C)C(=O)N(C)c1ccccc1 (centres undefined) | -1.59%
35 | Oc1ccc(CNc2ccccc2O)cc1 | 4.21%
36 | CCOc1ccc(S(=O)(=O)Nc2cccc(C(=O)NCC3(N4CCCCC4)CCCCC3)c2)cc1 | 5.48%
37 | CCn1c(SCC(=O)NC2CCCC2)nnc1-c1ccoc1C | -1.97%
38 | Cc1cnc(NC(=O)c2ccc(Cl)nc2)s1 | -2.29%
39 | OCCC1CN(Cc2cccc(OC3CCCC3)c2)CCN1Cc1ccsc1 (centres undefined) | -11.2%
